Results filed as inconclusive are left out. Entries that show only a call come without a potency. A number with no mark means an inactive call. Activity calls are given as the source filed them. Calls follow the shape of the dose curve; as a rule, active = well fitted inhibition curve with a large enough effect; inconclusive = small, poorly fitted or top-dose-only effect; inactive = no such curve, though single readings can be large or run the other way.
Key:
[1] = tested on: Zika virus NS2B-NS3 protease (unlinked complex); assay: Primary screen GU Rhodamine qHTS for Zika virus inhibitors: Unlinked NS2B-NS3 protease assay (AID 1347159); also: nearly all actives have a fitted effect of over 60% in size
Summary of the method: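 Percent inhibition came from the 15-min rise in Rhodamine110 fluorescence (1.5 microM substrate, ~15% conversion), normalized to no-inhibitor and no-enzyme wells and Hill-fitted. Unlinked protease, 25 nM, pH 8.0 Tris buffer; compounds up to 114 microM, 15-min preincubation.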

[2] = tested on: Zika virus NS2B-NS3 protease (linked construct); assay: Primary screen NINDS Rhodamine qHTS for Zika virus inhibitors (AID 1347160); also: nearly all actives have a fitted effect of over 55% in size
Summary of the method: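 Rhodamine110-peptide cleavage (1.5 µM substrate) by 25 nM linked NS2B-NS3 enzyme at pH 8.0 (Tris, Tween 20), after 15 min RT preincubation with compounds; 15-min fluorescence change normalized to controls and Hill-fitted.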
Potency is read from the fitted curve at half-maximal effect.

Compound | activity change, negative = inhibition [1] | activity change, negative = inhibition [2] | Potency [1] | Potency [2]
C=C1CO[C@@]2(O[C@H]3CC4C5CC=C6C[C@@H](O)C[C@@H](O[C@@H]7OC[C@H](O)[C@H](O[C@@H]8OC[C@@H](O)[C@H](O)[C@H]8O)[C@H]7O[C@@H]7O[C@@H](C)[C@H](OC(C)=O)[C@@H](OC(C)=O)[C@H]7OC(C)=O)[C@]6(C)C5CC[C@]4(C)[C@@H]3[C@@H]2C)[C@@H](O)[C@H]1OC1OC(C)C(O)C(O)C1O (some centres not stated) | -10.8% [at 19.1 µM] | 5.43% [at 10.7 µM] | – | –
COC1=CC(=O)O/C1=C(/OC)[C@@H]1O[C@H]1c1ccccc1 | – | – | inactive | inactive
C=C1C(=O)OC2/C=C(\COC(C)=O)CC/C=C(\C=O)CC(OC(=O)C(C)CC)C12 (configuration not stated) | – | – | inactive | inactive
COc1cc(CN(CCN)C(=O)c2cccs2)ccc1OCc1ccccc1 | – | – | inactive | inactive
O=C(c1ccc(OC(F)F)c(C#Cc2ccccn2)c1)N1Cc2cccnc2C1 | – | – | inactive | inactive
COc1cc2ncnc(Oc3ccc(CC(=O)Nc4cnn(C(C)C)c4)cc3)c2cc1OC | – | – | inactive | inactive
CC(C)(Cc1nc(-c2ccc(O)cn2)no1)C(=O)NC1=C(C(=O)O)CCCC1 | – | – | inactive | inactive
CN(C)CCn1cc(-c2ccc(F)cc2)c(-n2cccc2)n1 | – | – | inactive | inactive
C/C1=C/CCC2=CC(OC2=O)C(C)(C)/C=C/C1=O (configuration not stated) | – | – | inactive | inactive
CCN(c1cc(-c2ccc(CN3CCOCC3)cc2)cc(C(=O)NCc2c(C)cc(C)[nH]c2=O)c1C)C1CCOCC1 | – | – | inactive | inactive
COC(=O)c1cc2c(C(F)(F)F)cc(-c3ccccc3)cc2n1O | – | – | 12.6 µM (active) | 15.8 µM (active)
O=C(NCC1(N2CCN(c3ccccc3)CC2)CCOCC1)c1cccnc1Sc1ccccc1 | – | – | inactive | inactive
Cn1c(CO)c(-c2ccccc2)c2cc([N+](=O)[O-])ccc21 | – | – | inactive | inactive
CCC(C)CC(=O)OC1C(=O)C(CO)=CC(O)C1C(C)C (configuration not stated) | – | – | inactive | inactive
CC1(C)CC[C@]2(C(=O)O)[C@H](O)C[C@]3(C)C(=CCC4[C@@]5(C)CC[C@H](O[C@@H]6O[C@H](CO[C@@H]7OC[C@H](O)[C@H](O)[C@H]7O[C@@H]7OC[C@H](O)[C@H](O)[C@H]7O)[C@@H](O)[C@H](O)[C@H]6O)C(C)(C)C5CC[C@]43C)[C@@H]2C1 (some centres not stated) | – | – | inactive | inactive
Fc1ccc(-n2cc(CCCCN3CCC4(CC3)OCc3ccccc34)c3ccccc32)cc1 | – | – | inactive | inactive

Compound | activity change, negative = inhibition [1] | activity change, negative = inhibition [2] | Potency [1] | Potency [2]
CCC(C)C1NC(=O)C(Cc2ccccc2)NC(=O)C(CCCCCC(=O)C(O)CO)NC(=O)C2CCCCN2C1=O (configuration not stated) | – | – | inactive | inactive
C=C(C)C(=O)O[C@H]1[C@H]2C(=C)C(=O)O[C@@H]2/C=C(\CO)CC/C=C(/C=O)[C@@H]1O | – | – | inactive | inactive
CCOC(=O)C1(CCOc2ccccc2)CCN(Cc2ccc(O)c(Cl)c2)CC1 | – | – | inactive | inactive
CC1(NC(=O)c2ccc(C#Cc3cccc(F)c3)cn2)COC1 | – | – | inactive | inactive
Cc1ccccc1CN1CCn2c1nc1c(c2=O)CN(Cc2ccccc2)CC1 | – | – | inactive | inactive
CCC(C)CNCC(=O)N1CCC2SC=CC2C1COc1cccc(C)c1 (configuration not stated) | – | – | inactive | inactive
Cc1ccc(CNc2ncnc3ccc(-c4ccc(CO)o4)cc23)o1 | – | – | inactive | inactive
Cc1cn2c(n1)Cc1ccc(Cl)cc1C(c1ccc(N)cc1)=N2 | – | – | inactive | inactive
COc1ccc(Oc2c(Cl)cnn(-c3cc(C)cc(C)c3)c2=O)cc1 | – | – | inactive | inactive
C=C(C)Cn1c(SCC(=O)c2cccs2)nc2sc3c(c2c1=O)CCCC3 | – | – | inactive | inactive
CCC(C)C(=O)O[C@H]1[C@@H](OC(=O)c2ccoc2)C[C@](C)(O)[C@]23OC(C)(C)[C@H](C[C@H](OC(=O)c4ccoc4)[C@]12COC(C)=O)[C@H]3OC(C)=O (some centres not stated) | – | – | inactive | inactive
N#Cc1cc(-c2ccnc(Nc3ccc(N4CCOCC4)cc3)n2)ccc1OC1CCOCC1 | – | – | inactive | inactive
O=C(O)C1=CO[C@@H](O[C@@H]2O[C@H](CO)[C@@H](O)[C@H](O)[C@H]2O)[C@@H]2C(CO)=CC[C@H]12 | – | – | inactive | inactive
O=C(Nc1cccc(C(F)(F)F)c1)Nc1ccc(Br)cc1-c1nn[nH]n1 | – | – | 3.16 µM (active) | 17.8 µM (active)
C=C1CC[C@@H]2[C@](C)(CO)[C@H](O)CC[C@@]2(C)[C@@H]1C/C=C1/C(=O)OCC1O (some centres not stated) | – | – | inactive | inactive

From PubChem BioAssay (NCATS)
